Bioassay records deposited in PubChem by several laboratories.
PTPN22 inh 2 – blocks human PTPN22 phosphatase activity | Q9Y2R2 | recombinant LYP catalytic domain, DiFMUP fluorescence | inhibition, % at 2 µM | actives 0.21% (n = 96,000);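 active means inhibition at 2 µM at or above a set limit, the screen mean plus 3 SD, cut at about 24% in these data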;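 further: 0% = DMSO with enzyme and 100% = enzyme fully blocked by orthovanadate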
GALR2 ag – GALR2 (human) receptor agonism; GALR2-expressing cells, agonist activation read-out; activation, % (no concentration beside the values); actives 0.48% (n = 140,000); AID 803; in the data active means activation above about 5%, passing the limit was not always enough;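 further: 0% = vehicle buffer wells and 100% = reference agonist at full effect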
Target sequence (O43603 whole entry, looked up): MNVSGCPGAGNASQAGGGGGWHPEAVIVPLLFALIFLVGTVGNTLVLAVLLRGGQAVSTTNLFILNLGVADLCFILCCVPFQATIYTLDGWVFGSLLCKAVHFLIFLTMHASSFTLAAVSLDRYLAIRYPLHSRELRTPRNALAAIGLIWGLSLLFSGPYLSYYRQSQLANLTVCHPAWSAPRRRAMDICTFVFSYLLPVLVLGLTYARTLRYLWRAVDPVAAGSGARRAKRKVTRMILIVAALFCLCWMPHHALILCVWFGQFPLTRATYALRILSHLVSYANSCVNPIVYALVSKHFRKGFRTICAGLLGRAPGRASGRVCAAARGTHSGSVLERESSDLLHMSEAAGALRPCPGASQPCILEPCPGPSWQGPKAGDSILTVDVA
GALR2 blocker – blocks the human galanin receptor 2. O43603. GALR2-expressing cells, antagonist mode. inhibition, % at 4 µM. actives 0.39% (n = 140,000). AID 828; in the data active means inhibition above about 27%;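 further: cells stimulated with galanin 1-16 at roughly its EC80; 0% = agonist challenge control and 100% = basal control without agonist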
S1P2 blocker – antagonists of human S1P2 receptor | O95136 | cell-based S1P2 antagonist assay, inhibition at 5 uM | inhibition, % at 5 µM | actives 0.21% (n = 97,000) | AID 736; in the data active means inhibition above about 45%;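 further: CRE beta-lactamase reporter cells expressing human S1P2 stimulated with S1P; 0% = agonist at EC80 alone and 100% = agonist plus reference antagonist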
S1P2 ag – activates the human S1P2 receptor | activation, % at 4.5 µM | S1P2-expressing cell line, agonist reporter read-out | actives 0.46% (n = 97,000) | AID 729 | O95136; in the data active means activation above about 16%;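 further: 0% = vehicle low control and 100% = maximal reference agonist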
LYP act – LYP (human) phosphatase activation. Q9Y2R2. recombinant LYP, DiFMUP fluorescence; 0 = plate median, 100 = signal doubled. activation, % at 2 µM. actives 0.11% (n = 96,000);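 active means activation at 2 µM above a set limit, the mean plus 5 SD, cut at about 37% in these data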
The depositor's hits bear a star. An excerpt weighted towards active compounds, which were near 1.4% of everything screened.

For COc1ccc(/C=N/NC(=O)OC(C)(C)C)cc1OC the results were GALR2 ag -1 and GALR2 blocker -8.
Screening COc1cc(OC)cc(C(=O)N2CCC(C(=O)Nc3ccc4c(c3)OCCO4)CC2)c1 returned GALR2 ag -1 and GALR2 blocker -7.
CCOc1ccc(N2C(=O)CS/C2=C(\C(Cl)=C(Cl)Cl)[N+](=O)[O-])cc1 was read as PTPN22 inh 2 26*, GALR2 ag -1, GALR2 blocker -6, S1P2 blocker -7, S1P2 ag -4 and LYP act -25.
`Cc1ccc(N(C(=O)Cn2nnc(-c3ccc(F)cc3)n2)C(CC(C)C)C(=O)NCC2CCCO2)cc1` (configuration not stated) gave PTPN22 inh 2 2, GALR2 ag 0, GALR2 blocker 4, S1P2 blocker 4, S1P2 ag -5 and LYP act 1.
C=CCn1c2ccccc2c2nnc(SCN3C(=O)c4ccccc4C3=O)nc21 was read as PTPN22 inh 2 10, GALR2 ag 0, GALR2 blocker -21, S1P2 blocker -21, S1P2 ag 20* and LYP act -7.
OC(CNC1CCCCC1)COCCOc1ccc(Br)cc1 (configuration not stated) was read as GALR2 ag -1 and GALR2 blocker -4.
Screening O=C(CN1CCCc2ccccc21)N/N=C/c1c(O)ccc2ccccc12 returned GALR2 ag -2 and GALR2 blocker 9.
For CN(c1ccccc1)c1ccc(/C=C/[N+](=O)[O-])cc1 the results were GALR2 ag 5.5* and GALR2 blocker 24.
For O=C(O)CCCC(=O)N1CCN(c2cccc(Cl)c2)CC1 the results were PTPN22 inh 2 -12, GALR2 ag -1, GALR2 blocker -2, S1P2 blocker -3, S1P2 ag -1 and LYP act 10.
CC(C)n1c(SCC(=O)Nc2nc3ccccc3s2)nc2c1c(=O)n(C)c(=O)n2C was read as PTPN22 inh 2 -2, GALR2 ag -2, GALR2 blocker -6, S1P2 blocker -38, S1P2 ag 19* and LYP act 0.
Screening COc1ccc(/C=N/NC(=O)C[n+]2ccccc2)c(OC)c1OC returned GALR2 ag -1 and GALR2 blocker 7.
Screening Cc1ccc(C2CC(=O)c3cnc(N4CCc5ccccc5C4)nc3C2)cc1 (configuration not stated) returned PTPN22 inh 2 24, GALR2 ag -4, GALR2 blocker -5, S1P2 blocker 3, S1P2 ag 581* and LYP act -20.
Screening COc1ccc(C(=O)C(CN2CCOCC2)c2ccccc2)cc1F (configuration not stated) returned PTPN22 inh 2 -4, GALR2 ag -1, GALR2 blocker 33*, S1P2 blocker 7, S1P2 ag -5 and LYP act 3.
O=C(COC(=O)/C=C/c1ccc(Cl)cc1)NCCc1ccccc1 was read as GALR2 ag -1 and GALR2 blocker 2.
`O=C(CC1SC(=NCc2ccccc2)NC1=O)Nc1ccccc1` (configuration not stated) gave GALR2 ag 0 and GALR2 blocker -9.
`Cc1sc2ncnc(NCC(C)(C)N3CCOCC3)c2c1C` gave PTPN22 inh 2 -1, GALR2 ag 0, GALR2 blocker 26, S1P2 blocker 64*, S1P2 ag -6 and LYP act -3.
Screening Cc1ccc(S(=O)(=O)c2ccc(Cl)cc2)cc1S(=O)(=O)N(C)CC(=O)O returned GALR2 ag -1 and GALR2 blocker -7.
Screening COc1ccccc1N=c1oc2cc(O)ccc2cc1C(N)=O returned PTPN22 inh 2 0, GALR2 ag 20*, GALR2 blocker -46, S1P2 blocker -34, S1P2 ag 45* and LYP act -3.
Screening CCOc1ccc2nc(NC(=O)CSc3nc4c(c(=O)n(C)c(=O)n4C)n3C(C)C)sc2c1 returned GALR2 ag 1 and GALR2 blocker 7.
Cc1cccc(-c2noc(CCCC(=O)N3CCOCC3)n2)c1 was read as PTPN22 inh 2 -4, GALR2 ag 0, GALR2 blocker -8, S1P2 blocker 3, S1P2 ag 0 and LYP act 7.
`S=c1[nH]nc(-c2cccnc2)n1/N=C/C=C/c1ccccc1` gave GALR2 ag -2 and GALR2 blocker -3.
For Cc1ccccc1Cn1ccc(NC(=O)CCSc2nc(-c3ccco3)cc(C(F)(F)F)n2)n1 the results were PTPN22 inh 2 25*, GALR2 ag -1, GALR2 blocker -7, S1P2 blocker 7, S1P2 ag -8 and LYP act -21.
Screening O=C(NCCN1C(=O)S/C(=C\c2ccccc2F)C1=O)C1CCCN1C(=O)c1cccs1 (configuration not stated) returned GALR2 ag 0 and GALR2 blocker 8.
For COc1cccc(C(=O)OCC(=O)Nc2cc(C)c(C)cc2[N+](=O)[O-])c1 the results were GALR2 ag -2 and GALR2 blocker -9.
`Cc1nnc(Sc2nc3c(c(=O)[nH]c(=O)n3C)n2CCCc2ccccc2)s1` gave PTPN22 inh 2 5, GALR2 ag -3, GALR2 blocker -5, S1P2 blocker -31, S1P2 ag 27* and LYP act -7.
`CCCn1c2ccccc2c2nnc(SC(CC)C(=O)Nc3cc(C)on3)nc21` (configuration not stated) gave PTPN22 inh 2 -2, GALR2 ag 1, GALR2 blocker -6, S1P2 blocker -38, S1P2 ag 30* and LYP act 1.
For CCn1c2ccccc2c2cc(NS(=O)(=O)c3ccccc3C)ccc21 the results were PTPN22 inh 2 -12, GALR2 ag -2, GALR2 blocker 8, S1P2 blocker -5, S1P2 ag -3 and LYP act 17.
Screening O=C(N/N=C/c1ccncc1)c1cc([N+](=O)[O-])cc([N+](=O)[O-])c1O returned PTPN22 inh 2 46*, GALR2 ag 0, GALR2 blocker 7, S1P2 blocker -1, S1P2 ag -3 and LYP act -44.
CCN(CC)c1ccc2c(C)c(CN3CCOCC3)c(=O)oc2c1 was read as PTPN22 inh 2 -3, GALR2 ag 6.2*, GALR2 blocker -1, S1P2 blocker -20, S1P2 ag 26* and LYP act 2.
C=CCn1c(SCc2ccc(C#N)cc2)nnc1-c1ccc(C)cc1 was read as PTPN22 inh 2 0, GALR2 ag -3, GALR2 blocker -9, S1P2 blocker -6, S1P2 ag -6 and LYP act 3.
CC(C)(C)NC(=O)C(c1ccco1)N(C(=O)Cn1nnc(-c2ccc(F)cc2)n1)c1ccccc1F (configuration not stated) was read as PTPN22 inh 2 11, GALR2 ag -1, GALR2 blocker -7, S1P2 blocker -1, S1P2 ag 19* and LYP act -11.
